RXFP1 agonist: activates the human relaxin receptor RXFP1 | Q9HBX9 | HEK293T-RXFP1 cAMP TR-FRET, 30 min; response scale: percent of porcine relaxin response, buffer zero | Potency, µM (titrated, usually from 57.5 µM), inactives show at the top dose activation, actives largely listed as activators | actives 0.3% (n = 370,000) | AID 2676; further: potency means the concentration at half of the fitted maximal effect; on the % scale 0 is the no-effect control and ±100 the full control effect; nearly all actives have a fitted effect of over 60% in size
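Agonist response is measured as cAMP accumulation in an RXFP1-transfected HEK293T line under PDE4 inhibition. Values are scaled between buffer-only and 29 nM porcine relaxin, and EC50s come from standard Hill equation fits.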
KCNH2 3.1 inh: inhibitors of human KCNH2 3.1 potassium channel isoform. U2OS KCNH2 3.1, thallium flux FluxOr; hits give low values. AID 720553. activity change, % (tested at about 1.8 µM). actives 0.95% (n = 340,000);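 active means maximum activity change below -70%; inconclusive means maximum activity change from -70% to -50%; inactive means maximum activity change above -50%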;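 further: thallium influx rate constant from kinetic fluorescence after stimulation buffer; on the % scale 0 is the no-effect control and ±100 the full control effect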
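Thallium flux via FluxOr fluorescence (Red40 quencher, 45 min loading) in U2OS cells virally expressing the KCNH2 3.1 isoform (1.77 x 10^8 /mL virus, overnight at 37 C). Rate constants from 2-min kinetic reads post-stimulation, normalised to positive and negative controls.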
PTHR1 ag: agonists of human PTHR1 parathyroid hormone receptor; actives 0.075% (n = 410,000); HEK293 GP2 PTHR1 cells, GloSensor cAMP luminescence, 1 h; Potency, µM (highest dose often 115 µM), for the others: at the highest dose activation, hits mostly activators; Q03431; further: potency means the concentration at half of the fitted maximal effect; nearly all actives have a fitted effect of over 55% in size
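HEK-293-derived GP2 cells expressing PTHR1 and a GloSensor cAMP reporter, 3,000/well, plated overnight, given luciferin plus IBMX (each 0.5 mM as added) for 1 h at 37 °C, then compound for 1 h at 37 °C. Luminescence was read after 15 min at room temperature.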
GRP78 ERSR act: ER stress response induction in glioma; U87-MG GRP78 promoter luciferase reporter, 16 h; Potency, µM, for inactives: top-dose activation, usual class: activators; actives 0.02% (n = 420,000); further: potency means the concentration at half of the fitted maximal effect; series mostly up to about 76 µM; % of control where 0% means no effect; nearly all actives have a fitted effect of over 35% in size
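Stably transfected U87-MG glioma cells carrying a GRP78-based luciferase sensor; 16 h compound incubation. Luminescence end-point read 10 min after Bright-Glo addition at room temperature.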
RXFP1 antagonist: antagonists of human relaxin receptor RXFP1 | Q9HBX9 | HEK293-RXFP1, relaxin-stimulated cAMP HTRF, 30 min; hits give low values | activity change, negative = inhibition, % at 57.5 µM | actives 0.59% (n = 350,000);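 active means activity change of -60% or lower, but not beyond a set lower limit; inconclusive means change between -60% and -40%, or beyond the set limit; inactive means change above -40%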; further: on the % scale 0 is the no-effect control and ±100 the full control effect
hERG WT inh: KCNH2 (human, wildtype) channel inhibition. U2OS, BacMam KCNH2, thallium flux FluxOr; hits give low values. Q12809. actives 0.37% (n = 340,000). AID 720551. activity change, % at 1.84 µM;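 active means maximum activity change below -70%; inconclusive means maximum activity change between -70% and -50%; inactive means maximum activity change above -50%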; further: on the % scale 0 is the no-effect control and ±100 the full control effect
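U2OS cells transduced with wild-type KCNH2 virus are loaded with FluxOr dye for 45 min, and thallium flux is measured in kinetic reads before and after stimulation buffer. Rate constants are normalized to DMSO controls.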
The depositor's hits bear a star; [ ] = dose if it differs, or a comment. An excerpt weighted towards active compounds, which were near 1.4% of everything screened. Unless noted, the call rests on the fitted dose curve; in most records, active means well fitted curve in the direction sought with a large enough effect; inconclusive means small, poorly fitted or top-dose-only effect, or another doubt; inactive means no such curve, though single readings can be large; an effect the other way counts as inactive or inconclusive.

Cc1ccc(-n2c(O)c(/C=N/Nc3ccc(S(=O)(=O)N4CCOCC4)cc3[N+](=O)[O-])c3ccccc3c2=O)c(C)c1 was read as RXFP1 agonist 0%, KCNH2 3.1 inh -5, PTHR1 ag -34%, GRP78 ERSR act -8%, RXFP1 antagonist -94* and hERG WT inh 42.
Screening COc1cc(/C=N/NC(=O)c2ccc(CSc3nc4ccccc4[nH]3)cc2)cc(OC)c1OC returned RXFP1 agonist 1%, KCNH2 3.1 inh -10, PTHR1 ag -33%, GRP78 ERSR act -1%, RXFP1 antagonist 9 and hERG WT inh 2.
`CC(Nc1cc(C)cc(C)c1)=[N+](C)CCNS(=O)(=O)c1ccc(Cl)cc1` gave RXFP1 agonist 3%, KCNH2 3.1 inh -95*, PTHR1 ag -16%, GRP78 ERSR act -7%, RXFP1 antagonist 1 and hERG WT inh 15.
COCC(C)OC(=O)C(C#N)c1nc2ccccc2nc1N1CCN(Cc2ccccc2)CC1 (stereo unspecified) was read as RXFP1 agonist 1%, KCNH2 3.1 inh -26, PTHR1 ag inactive, GRP78 ERSR act 0%, RXFP1 antagonist -8 and hERG WT inh 12.
COc1ccc(C(=O)Nc2cc3c(cc2N2CCCC2)n(C)c(=O)c(=O)n3C)cc1OC was read as RXFP1 agonist 22%, PTHR1 ag -24%, GRP78 ERSR act -2% and RXFP1 antagonist -11.
`COc1ccc(-c2cc(C(F)(F)F)nc(SCC(=O)NCc3cnn(C)c3C)n2)cc1OC` gave RXFP1 agonist 2%, KCNH2 3.1 inh 2, PTHR1 ag inactive, GRP78 ERSR act -2% and hERG WT inh -174*.
NC(N)=[N+]1CCc2ccccc2C1 was read as GRP78 ERSR act -2%.
For COc1ccccc1NC(=O)CCCc1nnc2n(C)c(=O)c3sccc3n12 the results were RXFP1 agonist 4.5µM*, KCNH2 3.1 inh -19, PTHR1 ag inactive, GRP78 ERSR act -5%, RXFP1 antagonist 11 and hERG WT inh -2.
For Cn1nccc1C(=O)NCc1ccc2c(c1)CCN2C(=O)c1ccc(F)cc1 the results were RXFP1 agonist 3%, PTHR1 ag -63%, GRP78 ERSR act -4% and RXFP1 antagonist -73*.
For COc1ccc(C2=CC(=O)N(Nc3ccccc3)C2=O)cc1 the results were RXFP1 agonist 2%, KCNH2 3.1 inh -16, PTHR1 ag -31%, GRP78 ERSR act -13%, RXFP1 antagonist inconclusive and hERG WT inh -2.
For CCOC(=O)c1c(-c2ccccc2)csc1NC(=O)c1cc(-c2cccc(OC)c2)on1 the results were RXFP1 agonist 3%, PTHR1 ag 40µM*, GRP78 ERSR act -1% and RXFP1 antagonist 12.
`Cc1ccc(Cl)cc1NC(=O)NCc1ccccn1` gave RXFP1 agonist 0%, KCNH2 3.1 inh -2, PTHR1 ag -7%, GRP78 ERSR act 11%, RXFP1 antagonist 3 and hERG WT inh -14.
Screening Cc1c(CNCCCc2ccccc2)c(C(=O)O)c(C)n1Cc1cccc(Cl)c1 returned RXFP1 agonist -1%, PTHR1 ag -4%, GRP78 ERSR act -2% and RXFP1 antagonist -33.
For Cc1cccc(Cn2c(O)c(N=NC(=S)Nc3ccccc3F)c3ccccc32)c1 the results were RXFP1 agonist 3%, KCNH2 3.1 inh -91*, PTHR1 ag inactive, GRP78 ERSR act -5% and RXFP1 antagonist -3.
CNC(=O)c1nc(C)n(-c2ccc(Cl)cc2Cl)n1 was read as RXFP1 agonist -4%, KCNH2 3.1 inh -14, PTHR1 ag inactive, GRP78 ERSR act -1%, RXFP1 antagonist -11 and hERG WT inh -19.
For O=C(CN1C(=O)C2CC=CCC2C1=O)Nc1nc(-c2ccc(F)cc2)cs1 (stereo unspecified) the results were RXFP1 agonist 1%, KCNH2 3.1 inh -15, PTHR1 ag -25%, GRP78 ERSR act 2%, RXFP1 antagonist -84* and hERG WT inh -1.
For CSC(=NC#N)N1CCN(c2ccc([N+](=O)[O-])cc2)CC1 the results were RXFP1 agonist -3%, KCNH2 3.1 inh -79*, PTHR1 ag -10%, GRP78 ERSR act -4%, RXFP1 antagonist 24 and hERG WT inh 14.
`Cc1cccn2c(=O)c(C=O)c(Cl)nc12` gave RXFP1 agonist 28%, KCNH2 3.1 inh 2, PTHR1 ag -31%, GRP78 ERSR act -14%, RXFP1 antagonist 5 and hERG WT inh 2.
`O=C(NCc1ccccc1)c1ccc(-c2ccc(F)cc2)o1` gave RXFP1 agonist 0%, KCNH2 3.1 inh -3, PTHR1 ag 0%[57.5 µM], GRP78 ERSR act 4%, RXFP1 antagonist -22 and hERG WT inh -260*.
COc1cc(OC)c(NC(=O)c2ccc3c(SCC(=O)O)c4c(nc3c2)CCCC4)cc1Cl was read as RXFP1 agonist 4%, KCNH2 3.1 inh -104*, PTHR1 ag -18%, GRP78 ERSR act -2%, RXFP1 antagonist -18 and hERG WT inh 4.
For N#CC1=C(c2ccccc2)/C(=C/c2ccccc2)OC1=O the results were RXFP1 agonist 1%, KCNH2 3.1 inh -7, PTHR1 ag -33%, GRP78 ERSR act 17% and hERG WT inh 3.
`COc1cccc(NC(=O)CCC2CCN(C(=O)c3cncs3)CC2)c1` gave RXFP1 agonist 2%, KCNH2 3.1 inh 13, PTHR1 ag inactive, GRP78 ERSR act -1%, RXFP1 antagonist -3 and hERG WT inh -2.
`COc1ccc(/C=N/NC(=O)c2ccc(Br)cc2)cc1CN1CCOCC1` gave RXFP1 agonist 0%, KCNH2 3.1 inh -85*, PTHR1 ag inactive, GRP78 ERSR act -2%, RXFP1 antagonist -7 and hERG WT inh 17.
For CC(C)C(=O)NCCc1nc2ccccc2n1CCCOc1ccc(Cl)cc1 the results were RXFP1 agonist -1%, KCNH2 3.1 inh inconclusive, PTHR1 ag -20%[57.5 µM], GRP78 ERSR act -3%, RXFP1 antagonist -11 and hERG WT inh 8.
Cc1cc(/C=N/n2cnnc2)c(C)n1-c1ccc(OCc2ccc(Cl)cc2Cl)cc1 was read as RXFP1 agonist 0%, KCNH2 3.1 inh -3, PTHR1 ag -9%, GRP78 ERSR act -15%, RXFP1 antagonist -21 and hERG WT inh 19.
For Cc1cc(C)cc(N(C(=O)c2snc(C(N)=O)c2N)C(C(=O)NCC2CCCO2)c2ccc(C)o2)c1 (stereo unspecified) the results were RXFP1 agonist 0%, KCNH2 3.1 inh -5, PTHR1 ag inactive, GRP78 ERSR act -5%, RXFP1 antagonist -61* and hERG WT inh -9.
`COc1ccc(/C=C2\SC(=N)N(c3ccc(F)cc3)C2=O)cc1OC` gave RXFP1 agonist 1%, KCNH2 3.1 inh -4, PTHR1 ag -12%, GRP78 ERSR act -3%, RXFP1 antagonist -11 and hERG WT inh -5.
